Drawing on PubChem BioAssay AID372 (MTDP, 2006), this text covers inhibition for 99 compounds.

The structures appear in SMILES notation. The campaign covered roughly 100,000 compounds. About 770 (0.77%) were called active. This is one part of a sample in which actives are shown more often than they occur. Rule as the data show it: active = inhibition above about 50%; inactive = the rest.

As usually defined, the inhibition is the relative decrease from the control value, in per cent.

The target of this assay is Gag-Pol polyprotein (Human immunodeficiency virus type 1 group M subtype B (isolate HXB2)) (UniProt P04585). Briefly: RNase H inhibition, HIV 1 Gag Pol polyprotein, FRET biochemical assay, screening (AID 372). The settings on record: HIV-1 RT RNase H, FRET RNA/DNA substrate fluorescence; at 10 µM; hits give high values.
On to `O=C(Nc1ccccc1-c1nc2ccccc2[nH]1)c1ccc([N+](=O)[O-])cc1`, for which the inhibition was 44% (inactive).
In the case of `COc1cc(/C=C2\SC(=S)N(C3CCCCC3)C2=O)ccc1O` it was 8% (inactive); in that of `CCOC(=O)C1=C(C)N=c2s/c(=C/c3ccc(-c4ccc(C)c([N+](=O)[O-])c4)o3)c(=O)n2C1c1ccc(N(C)C)cc1` (centres undefined), 43% (inactive).
For `COc1cc(C=O)ccc1OCCCOc1cc(C)c(Cl)cc1C`, the inhibition was 21% (inactive).
For the compound `Cn1c(-c2nc3ccccc3n2C)nc2ccccc21`, the inhibition was 13% (inactive).
With `O=c1c(O)c(-c2ccc3c(c2)OCO3)oc2ccccc12`, the inhibition is 0% (inactive).
Consider `Cc1ccc(-c2c3c([nH]c(=S)c2C#N)CCCC3)o1`, for which the inhibition is 8% (inactive).
With `COC(=O)c1ccccc1NC(=O)c1cccc(C)c1` the figure was 4% (inactive).
As to `CN1C(=O)S/C(=C/c2cccn2-c2ccc(Cl)cc2)C1=O`, the inhibition is 44% (inactive).
With `O=C(O)c1ccc(C(=O)Nc2ccccc2Oc2ccccc2)c(C(=O)O)c1` the figure was 6% (inactive).
With `O=C(NCc1ccco1)c1ccc(-c2cc(Cl)ccc2Cl)o1` the figure was 31% (inactive); with `COc1cc2ccccc2cc1C(=O)Nc1sc2c(c1C(N)=O)CCCC2`, 59% (active).
Turning to `CCOc1ccc(N2C(=O)NC(=O)/C(=C\c3ccccc3OC)C2=O)cc1`, the inhibition was 5% (inactive).
With `COc1ccc(I)cc1S(=O)(=O)N1CCN(c2ccc(F)cc2)CC1` the figure was 16% (inactive).
As to `O=C(/C=C/c1ccccc1F)c1c(-c2ccccc2)c2cc(Cl)ccc2[nH]c1=O`, the inhibition was 48% (inactive).
With `Oc1ccc(/C=N/n2c(-c3ccccc3)n[nH]c2=S)cc1O` the figure was 55% (active); with `COc1ccc(N(CC(=O)NCc2ccccn2)S(=O)(=O)c2ccccc2[N+](=O)[O-])c(OC)c1`, 4% (inactive); with `O=C(/C(=C\c1ccc([N+](=O)[O-])cc1)n1cncn1)c1ccc(Cl)cc1Cl`, 16% (inactive).
Consider `COc1ccccc1C/C(N)=N/OC(=O)Cc1ccc(Cl)cc1`, for which the inhibition was 22% (inactive).
With `Cc1ccc(-c2ccccc2)n1-c1cccc2cccnc12` the figure was 7% (inactive); with `CCCCOC(=O)c1ccc(NC(=O)COc2ccccc2Br)cc1`, 15% (inactive); with `CCN1C(=O)/C(=C2\SC(=S)N(CC(=O)O)C2=O)c2ccccc21`, 7% (inactive).
In the case of `CCCCc1ccc(/C(C)=N/Nc2cc(-n3cc(C)cn3)ncn2)cc1`, the inhibition is 0% (inactive).
In the case of `COc1cc(NC(=O)c2cc(Cl)c(OC)c(Cl)c2)ccc1NC(=O)c1cc2ccccc2o1` it was 52% (active).
In the case of `CC(C)=NNC(=O)/C(=C/C=C/c1ccccc1)NC(=O)c1ccccc1` it was 7% (inactive); in that of `O=C(COc1ccc([N+](=O)[O-])cc1)Nc1ccc2oc(-c3cccc(Cl)c3)nc2c1`, 9% (inactive).
With `COC(=O)C1CN(S(=O)(=O)c2ccccc2)CCN1S(=O)(=O)c1ccccc1` (centres undefined) the figure was 2% (inactive).
For `O=C(NC(=S)Nc1cc([N+](=O)[O-])ccc1Cl)c1cccc(Cl)c1`, the inhibition was 45% (inactive).
In the case of `CCOc1ccccc1OCCOc1ccc(C)cc1C(C)(C)C` it was 17% (inactive); in that of `Cc1ccc([N+](=O)[O-])cc1-c1ccc(/C=C2/C(=O)NC(=O)N(C)C2=O)o1`, 27% (inactive); in that of `Cc1ccc([N+](=O)[O-])cc1-c1[nH]c(-c2cccc(O)c2)nc1-c1ccccc1`, 32% (inactive).
With `CC1CCc2c(sc(N)c2C#N)C1` (centres undefined) the figure was 57% (active); with `COc1ccc(C(=O)Nc2ccc(NC(=O)c3cc4ccccc4o3)c(OC)c2)cc1Br`, 6% (inactive); with `O=C1NC(=S)N(c2cccc(Cl)c2Cl)C(=O)/C1=C/c1ccco1`, 58% (active).
`Cc1ccnc(NC(=O)c2ccc(OCC(C)C)cc2)c1`: the inhibition is 0% (inactive).
In the case of `O=C(COc1ccccc1Cl)Nc1ccc2nn(-c3ccccc3)nc2c1` it was 53% (active); in that of `Cc1cc2nn(-c3ccccc3)nc2cc1NC(=O)c1cccc([N+](=O)[O-])c1C`, 16% (inactive).
With `CCCc1cc2c(-c3ccccc3)cc(=O)oc2cc1OCC`, the inhibition is 22% (inactive).
In the case of `C#CCSc1nncn1C(=O)/C=C/c1ccco1` it was 19% (inactive).
For `CC1CCCN(C2=NC(=O)/C(=C\c3cccc(O)c3)S2)C1` (centres undefined), the inhibition was 12% (inactive).
With `Cc1ccc(OCCn2c(=S)[nH]c3ccccc32)cc1` the figure was 61% (active).
With `Cc1ccc(N(CC(=O)NCc2cccnc2)S(=O)(=O)c2ccc(F)cc2)cc1` the figure was 2% (inactive).
In the case of `COc1ccc(N2C(=O)/C(=C/c3ccc(-c4ccc([N+](=O)[O-])c(C)c4)o3)SC2=S)cc1` it was 64% (active); in that of `CC1CC(Nc2ccccc2)c2ccccc2N1` (centres undefined), 0% (inactive); in that of `COc1ccc2c(c1)-c1c(ssc1=S)C(C)(C)N2C(=O)c1ccccc1OC`, 60% (active).
Turning to `Cc1ccccc1N1C(=O)c2ccc(-c3nc4ccccc4c(=O)o3)cc2C1=O`, the inhibition was 2% (inactive).
With `O=c1[nH]c(=O)n(Cc2ccccc2)c(O)c1C=Nc1ccc(F)cc1` the figure was 22% (inactive); with `Cc1cccc(C)c1OCCOc1ccccc1/C=C1\SC(=S)N(C)C1=O`, 13% (inactive); with `COc1ccc(CSCC(=O)N/N=C/c2ccccc2O)cc1`, 14% (inactive).
`Cc1ccc(/C=C2\C(=O)NC(=S)N(c3ccc(Br)cc3C)C2=O)o1`: the inhibition was 24% (inactive).
Take `O=C(COc1ccc(Br)cc1)Nc1cccc(-c2nc3cc(Cl)ccc3o2)c1`: the inhibition is 12% (inactive).
In the case of `CCc1ccc2oc(-c3ccc(NC(=O)c4sc5ccccc5c4Cl)cc3)nc2c1` it was 50% (active).
With `O=C(N/N=C/c1cccc(O)c1O)c1ccccc1` the figure was 31% (inactive); with `CCN(CC)CCOc1c(C)cc(C)cc1Cl`, 52% (active); with `CCCCn1c(/N=C/c2nc3ccccc3n2C)nc2ccccc21`, 5% (inactive).
With `O=C(Cn1cc(/C=C2/C(=O)NC(=O)N(c3cccc(Cl)c3)C2=O)c2ccccc21)Nc1ccccc1` the figure was 32% (inactive); with `O=C(c1c(Cl)cccc1Cl)N1CCN(c2ccc(Cl)cc2)CC1`, 9% (inactive); with `O=C(Nc1cccc(Cl)c1Cl)c1ccc(Br)o1`, 16% (inactive).
Take `Cc1ccc2nc(-c3ccc(C)c(NC(=O)/C=C/c4cccc([N+](=O)[O-])c4)c3)oc2c1`: the inhibition was 40% (inactive).
With `C=CCn1c(CSc2nc3ccccc3s2)n[nH]c1=S` the figure was 0% (inactive); with `O=C1NC(=S)N/C1=C\c1ccc(-c2cc([N+](=O)[O-])ccc2O)o1`, 29% (inactive).
In the case of `O=C1CS/C(=N/N=C/c2ccc(-c3ccc(Br)cc3)o2)N1` it was 14% (inactive); in that of `O=C(N/N=C/c1cccc(Br)c1)C(=O)N1CCCC1`, 15% (inactive).
With `Cc1ccc2nc(-c3ccc(NC(=O)/C=C/c4ccco4)cc3)oc2c1` the figure was 11% (inactive).
As for `Cc1n[nH]c(C)c1Sc1ccc(Br)cc1`, the inhibition was 50% (active).
Take `Cc1ccc(C(=O)NC(=S)Nc2ccc(-c3nc4cc(C)c(C)cc4o3)cc2)cc1`: the inhibition was 10% (inactive).
With `CC(=O)Nc1ccc2c(c1)C(=O)OC2(c1ccc(N(C)C)cc1)c1ccc(N(C)C)cc1` the figure was 17% (inactive).
As for `Cc1cccc(C(=O)NCC(O)c2ccccc2)c1` (centres undefined), the inhibition was 11% (inactive).
With `O=C(CCc1ccccc1)Nc1cc(C(=O)O)cc(C(=O)O)c1` the figure was 36% (inactive); with `Cc1ccc(Cl)cc1NC(=O)/C(C#N)=C\c1ccc(I)o1`, 9% (inactive); with `O=C1N/C(=N\N=C\c2ccccc2O)SC1Cc1ccc(Br)cc1` (centres undefined), 16% (inactive).
Regarding `Cc1ccc2oc(-c3ccc(NC(=O)c4ccc(Br)cc4)cc3)nc2c1`, the inhibition is 55% (active).
As for `O=C(Nc1ccccc1C(=O)N1CCCC1)c1ccccc1`, the inhibition is 0% (inactive).
With `COc1ccccc1NC(=O)c1c(NC(=O)c2cc([N+](=O)[O-])ccc2Cl)sc2c1CCCC2` the figure was 3% (inactive).
On to `COc1cccc(OC)c1C(=O)Nc1cc(C)ccn1`, for which the inhibition is 0% (inactive).
In the case of `Cc1ccccc1-n1c(O)c(C=NCc2ccccc2F)c(=O)[nH]c1=O` it was 9% (inactive); in that of `N#C/C(=C/Nc1ccccc1F)c1nc(-c2ccc3c(c2)OCO3)cs1`, 12% (inactive); in that of `O=C(Nc1ccc(N2CCCCC2)cc1)c1ccc(-c2ccccc2)cc1`, 28% (inactive).
With `O=S(=O)(Nc1ccc(Nc2ccccc2)cc1)c1ccc2ccccc2c1` the figure was 0% (inactive); with `COc1ccc(C(Nc2ccccc2)P(=O)(OC(C)C)OC(C)C)cc1` (centres undefined), 10% (inactive); with `CCCC1=C(C(=O)OCC)C(c2cc(C)c(OC)cc2C)C(C#N)=C(N)O1` (centres undefined), 2% (inactive).
As to `CC(C)(C)c1cc(C(=O)NCC(=O)OCC(=O)c2ccccc2)cc(C(C)(C)C)c1`, the inhibition was 18% (inactive).
In the case of `COc1ccc(N2C(=O)C(=O)/C(=C(\O)c3ccc([N+](=O)[O-])cc3)C2c2ccc(Br)cc2)cc1` (centres undefined), the inhibition was 4% (inactive).
With `CCN(CC)c1ccc(/C=N/Nc2nc(-c3cc4cccc(OC)c4oc3=O)cs2)c(O)c1` the figure was 53% (active); with `CCOc1ccc(N2C(=O)NC(=O)/C(=C\c3ccc(Br)o3)C2=O)cc1`, 1% (inactive); with `O=[N+]([O-])c1ccc(Cl)c(S(=O)(=O)Nc2ccccn2)c1`, 0% (inactive).
For `Cc1cc(Br)c(-c2ccc(/C=C3/NC(=S)NC3=O)o2)cc1C`, the inhibition was 24% (inactive).
In the case of `COc1ccc(Cl)cc1NC(=O)c1ccc(CN(c2ccccc2)S(C)(=O)=O)cc1` it was 56% (active); in that of `CCc1ccccc1NC(=O)CSCc1ccccc1Cl`, 20% (inactive).
With `O=C(CCN1C(=O)/C(=C/c2ccc(Cl)cc2)SC1=S)Nc1nccs1` the figure was 10% (inactive); with `N#C/C(=C\c1ccc(OC(=O)c2ccc(Br)cc2)cc1)C(=O)Nc1cccc(Cl)c1`, 55% (active).
With `COc1ccc(OCC(=O)Nc2ccc3oc(-c4ccncc4)nc3c2)cc1` the figure was 14% (inactive); with `Cc1c(NC(=O)COc2ccc(Cl)cc2Cl)cccc1-c1nc2cc(Cl)ccc2o1`, 54% (active).
Regarding `Cc1ccc(N2C(=O)/C(=C/c3ccc(F)cc3)SC2=S)cc1C`, the inhibition was 6% (inactive).
With `Clc1ccc(-c2nnc(-c3ccc4c(c3)OCO4)o2)c(Cl)c1` the figure was 3% (inactive); with `C#CCOc1ccc(C=C2C(=O)NC(=S)NC2=O)cc1Br`, 19% (inactive); with `O=C(Cc1ccccc1)Nc1ccc2nn(-c3ccc(Cl)cc3)nc2c1`, 37% (inactive).
Turning to `COc1ccc2oc(=O)c(-c3csc(/N=C/c4ccccc4O)n3)cc2c1`, the inhibition was 67% (active).
With `O=[N+]([O-])c1ccc(N2CCN(S(=O)(=O)c3ccc4ccccc4c3)CC2)cc1N1CCCC1` the figure was 5% (inactive).
